This is a sample that favours compounds with a hit; in the whole collection about 12% have one here.
Sfp PPTase inh: qHTS Assay for Inhibitors of Bacillus subtilis Sfp phosphopantetheinyl transferase (PPTase); 4'-phosphopantetheinyl transferase ffp (Bacillus subtilis), Q9F4F7; Biochemical Sfp PPTase activity, qHTS; Potency, µM, hits mostly inhibitors; 3.5% of 310,000 active;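 further: the enzyme is Sfp with the accession as filed and its product quenches rhodamine fluorescence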
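Sfp 15 nM + cpd, 15 min RT; start w/ rhodamine-CoA 5 uM, BHQ-2-YbbR 12.5 uM (final); 50 mM Hepes pH 7.6, 10 mM MgCl2, 0.01% NP-40, 0.01% BSA; read 525/598 nm at 0 and 30 min.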
G9a inh: qHTS Assay for Inhibitors of Histone Lysine Methyltransferase G9a; G9a H3K9 monomethylation, AlphaScreen, 2 h; 8.8% of 350,000 active; Potency, µM (titrated, usually from 102 µM), most hits filed as inhibitors; Histone-lysine N-methyltransferase EHMT2 (Homo sapiens), Q96KQ7; further: nearly all actives have a fitted effect of over 75% in size
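Methyltransferase reactions run at room temperature for 2 h (20 nM enzyme, 500 nM biotin-H3K9 peptide, 20 uM SAM) after a 15 min compound preincubation; product detected by AlphaScreen beads and anti-H3K9me1 antibody.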
HP1b chromo inh: HTS for Inhibitors of HP1-beta Chromodomain Interactions with Methylated Histone Tails | Chromobox protein homolog 1 (Homo sapiens), P83916 | AlphaScreen HP1-beta / biotin-H3K9me3 peptide binding | Potency, µM (series often up to 114 µM), most hits filed as inhibitors | 0.56% of 390,000 active | AID 540317, 2011; further: nearly all actives have a fitted effect of over 70% in size
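AlphaScreen: HP1-beta (50 nM) preformed 30 min with biotin-H3(1-18)K9me3 peptide (50 nM) in PBS pH 7.4, 0.01% Tween-20. Compound added for 30 min at RT, then streptavidin donor/nickel chelate acceptor beads (10 ug/mL) for 30 min.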
JMJD2A Tudor: qHTS Assay for Inhibitors of JMJD2A-Tudor Domain; Lysine-specific demethylase 4A (Homo sapiens), O75164; AlphaScreen JMJD2A-Tudor / H3K4me3 peptide binding; Potency, µM (top dose mostly 114 µM), actives largely listed as inhibitors; 4.4% of 390,000 active; AID 504339, 2011; further: nearly all actives have a fitted effect of over 50% in size
BAZ2B block: qHTS Assay for Inhibitors of BAZ2B; 4.4% of 360,000 active; Potency, µM (series often up to 114 µM), usual class: inhibitors; AlphaScreen BAZ2B-H3K14Ac peptide displacement; AID 504333, 2011; Bromodomain adjacent to zinc finger domain protein 2B (Homo sapiens), Q9UIF8; further: nearly all actives have a fitted effect of over 60% in size
Target sequence (Q9UIF8 whole entry, looked up, the tested form may be a part): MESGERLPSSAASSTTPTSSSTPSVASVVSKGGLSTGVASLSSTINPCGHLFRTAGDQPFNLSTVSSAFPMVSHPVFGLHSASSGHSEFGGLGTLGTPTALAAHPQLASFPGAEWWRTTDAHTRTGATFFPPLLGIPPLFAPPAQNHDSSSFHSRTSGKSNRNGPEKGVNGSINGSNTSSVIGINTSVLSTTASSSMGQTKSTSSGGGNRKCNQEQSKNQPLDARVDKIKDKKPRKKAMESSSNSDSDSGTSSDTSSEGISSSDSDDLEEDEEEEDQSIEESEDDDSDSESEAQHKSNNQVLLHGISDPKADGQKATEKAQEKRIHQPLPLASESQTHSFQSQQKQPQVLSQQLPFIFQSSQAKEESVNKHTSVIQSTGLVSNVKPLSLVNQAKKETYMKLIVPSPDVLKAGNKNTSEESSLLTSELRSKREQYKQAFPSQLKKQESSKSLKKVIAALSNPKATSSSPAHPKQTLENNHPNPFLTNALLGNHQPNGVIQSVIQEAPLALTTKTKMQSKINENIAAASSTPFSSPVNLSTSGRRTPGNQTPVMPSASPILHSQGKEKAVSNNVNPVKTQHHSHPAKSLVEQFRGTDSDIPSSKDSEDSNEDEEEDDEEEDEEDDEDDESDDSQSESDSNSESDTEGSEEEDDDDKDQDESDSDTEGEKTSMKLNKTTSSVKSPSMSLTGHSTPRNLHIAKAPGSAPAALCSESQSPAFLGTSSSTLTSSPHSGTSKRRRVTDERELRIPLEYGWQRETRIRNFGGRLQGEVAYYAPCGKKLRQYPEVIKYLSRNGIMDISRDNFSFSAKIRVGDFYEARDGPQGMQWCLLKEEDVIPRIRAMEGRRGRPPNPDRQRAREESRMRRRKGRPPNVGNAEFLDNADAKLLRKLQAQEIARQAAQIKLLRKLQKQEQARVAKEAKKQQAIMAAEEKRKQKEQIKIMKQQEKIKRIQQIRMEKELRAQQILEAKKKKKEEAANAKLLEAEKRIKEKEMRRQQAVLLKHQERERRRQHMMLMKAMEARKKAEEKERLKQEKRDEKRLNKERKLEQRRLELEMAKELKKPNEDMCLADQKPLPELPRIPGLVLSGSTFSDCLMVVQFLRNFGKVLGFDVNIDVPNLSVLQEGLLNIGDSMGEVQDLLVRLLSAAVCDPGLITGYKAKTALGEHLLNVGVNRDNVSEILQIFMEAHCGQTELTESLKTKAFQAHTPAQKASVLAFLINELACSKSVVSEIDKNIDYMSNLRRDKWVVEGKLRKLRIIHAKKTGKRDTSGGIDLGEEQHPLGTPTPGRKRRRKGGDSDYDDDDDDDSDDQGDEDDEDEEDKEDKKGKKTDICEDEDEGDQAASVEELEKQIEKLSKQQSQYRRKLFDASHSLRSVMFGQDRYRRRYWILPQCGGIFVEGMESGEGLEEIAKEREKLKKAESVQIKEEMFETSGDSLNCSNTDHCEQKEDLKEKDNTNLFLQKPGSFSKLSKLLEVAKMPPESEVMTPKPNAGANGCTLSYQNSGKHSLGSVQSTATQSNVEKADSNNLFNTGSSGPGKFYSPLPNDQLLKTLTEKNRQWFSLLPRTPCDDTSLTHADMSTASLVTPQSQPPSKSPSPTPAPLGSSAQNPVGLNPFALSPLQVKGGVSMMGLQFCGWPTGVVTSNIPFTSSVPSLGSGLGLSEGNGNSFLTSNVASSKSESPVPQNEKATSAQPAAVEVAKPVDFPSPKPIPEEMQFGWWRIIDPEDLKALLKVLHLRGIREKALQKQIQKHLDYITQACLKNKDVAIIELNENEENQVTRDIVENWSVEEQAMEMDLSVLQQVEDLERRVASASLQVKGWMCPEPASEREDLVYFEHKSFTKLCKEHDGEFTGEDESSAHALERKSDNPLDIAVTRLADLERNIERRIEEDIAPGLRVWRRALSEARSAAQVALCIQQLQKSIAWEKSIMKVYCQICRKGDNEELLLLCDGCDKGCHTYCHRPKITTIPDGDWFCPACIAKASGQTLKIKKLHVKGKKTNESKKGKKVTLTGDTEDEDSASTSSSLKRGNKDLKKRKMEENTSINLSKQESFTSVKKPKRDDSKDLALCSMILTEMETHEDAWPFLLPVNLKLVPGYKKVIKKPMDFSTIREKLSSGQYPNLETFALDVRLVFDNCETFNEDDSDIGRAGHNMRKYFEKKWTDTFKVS
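BAZ2B (50 nM) with biotin-H3(5-23)K14Ac peptide (50 nM) in PBS pH 7.4, 0.01% Tween-20, preformed 30 min, then compound 30 min at room temperature; top concentration 110uM. AlphaScreen streptavidin donor/nickel chelate acceptor beads (10 ug/mL final), 20 min dark, signal read.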
Large screens that a line does not name were inactive; ! = not confirmed by another sample. The call rests on the fitted dose curve; in most records, active means well fitted curve in the direction sought with a large enough effect; inconclusive means small, poorly fitted or top-dose-only effect, or another doubt; inactive means no such curve, though single readings can be large; an effect the other way counts as inactive or inconclusive.

S=c1[nH]nc(CCc2ccccc2)n1Cc1ccccc1	G9a inh 3.55µM, JMJD2A Tudor inconclusive
C/C(=N\NC(=S)NCCc1ccccc1)c1cccc(Br)c1	BAZ2B block 40µM
O=C(NCc1ccc(Cl)cc1)c1ccc(Br)o1	G9a inh 17.8µM!
O=C(N/N=C1/CC2C=CCC12)c1cccs1 (configuration not stated)	none
CN(Cc1ccsc1)C(=O)CCc1nnc(CCCc2ccccc2)o1	none
CS(=O)(=O)Nc1cccc(-c2nccc(NCc3cccs3)n2)c1	none (no result: HP1b chromo inh, JMJD2A Tudor, BAZ2B block)
CCOc1ccc(N(C)Cc2cc(=O)oc3ccc(OCC)cc23)cc1	G9a inh 10µM, JMJD2A Tudor inconclusive, BAZ2B block 18µM
COC(=O)c1ccccc1NC(=O)c1cnc(Nc2ccc(OC)cc2)c2ccccc12	none (no result: Sfp PPTase inh)
COC(=O)[C@H](C)N(Cc1ccc(Cl)c(Cl)c1)S(=O)(=O)CCNC1CCCC1	none (no result: Sfp PPTase inh, G9a inh, BAZ2B block)
Cc1cccn(Cc2c(Cl)cccc2Cl)c1=O	none (no result: Sfp PPTase inh, G9a inh, BAZ2B block)
O=C(O)c1ccc(N/N=C/C(Br)=C/c2ccccc2)cc1	Sfp PPTase inh inconclusive, G9a inh 50µM, JMJD2A Tudor inconclusive
CCCCCCc1c(C[C@H](N)C(=O)O)o[nH]c1=O	none (no result: G9a inh, HP1b chromo inh, JMJD2A Tudor, BAZ2B block)
Cc1ccc(S(=O)(=O)Nc2cc3c(C(=O)O)c(C)oc3c3ccccc23)c(C)c1	G9a inh 50µM, HP1b chromo inh inconclusive, JMJD2A Tudor inconclusive, BAZ2B block 50µM
CC(NCC1COc2ccccc2O1)C(=O)NCc1ccccc1 (configuration not stated)	Sfp PPTase inh inconclusive, G9a inh 45µM, HP1b chromo inh 16µM, JMJD2A Tudor 1.3µM, BAZ2B block 35µM
COc1ccc(-c2csc(NC(=O)c3ccco3)n2)cc1	G9a inh 14.1µM, BAZ2B block inconclusive
COc1ccccc1NC(=O)CN1CCN(CC(=O)Nc2ccc(OC)c(OC)c2)CC1	G9a inh inconclusive
Cc1oc(-c2cccc(Cl)c2)nc1CN1CCCC(C(=O)NC(C)c2ccc3c(c2)OCCO3)C1 (configuration not stated)	G9a inh 50µM, JMJD2A Tudor inconclusive, BAZ2B block inconclusive
O=C(COC(=O)CCCOc1ccc(Cl)cc1Cl)Nc1cccc(Cl)c1	none
COc1ccc(NC(=O)CCC(=O)N2CCC(c3ccccc3)=N2)cc1S(=O)(=O)N1CCCCC1	none (no result: Sfp PPTase inh, G9a inh, BAZ2B block)
CC1=C(C(=O)OCc2ccccc2)C(c2ccc(Cl)cc2Cl)NC(=O)N1CCCCCC(=O)O (configuration not stated)	G9a inh inconclusive, BAZ2B block inconclusive
Cc1sc2ncnc(Sc3ccccc3C(=O)Nc3ccccc3Cl)c2c1C	Sfp PPTase inh inconclusive, G9a inh 3.5µM
COC(=O)c1c(NC(=O)C(C)C)sc(C(=O)N2CCOCC2)c1C	Sfp PPTase inh inconclusive, G9a inh 44.7µM
Cc1cccc(-n2cc[nH]c2=S)c1C	G9a inh 1.78µM, JMJD2A Tudor 39.8µM
COc1cc(C=C(c2nc3ccccc3s2)c2nc3ccccc3s2)ccc1O	G9a inh 3.55µM, HP1b chromo inh inconclusive, JMJD2A Tudor 44.7µM, BAZ2B block 35.5µM
Cc1ccc(O)c([C@H](CCN(C(C)C)C(C)C)c2ccccc2)c1	none
COc1ccc(Br)cc1C1CC(=O)N2CN(C)CSC2=C1C#N (configuration not stated)	Sfp PPTase inh 2.2µM, G9a inh 1.4µM, HP1b chromo inh inconclusive, JMJD2A Tudor inconclusive
O=C1COc2ccc(C(=O)CSc3ccccc3C(=O)O)cc2N1	none (no result: G9a inh)
COc1cc(F)c(C(=O)NC(C)(C)CO)cc1OC	none (no result: Sfp PPTase inh, G9a inh, BAZ2B block)
CC(C)Oc1ccccc1C1CC(=O)Nc2cc3c(cc21)OCCO3 (configuration not stated)	JMJD2A Tudor inconclusive, BAZ2B block 50.1µM
N#Cc1ccccc1NC(=O)Nc1cccs1	none
O=c1c2cc3c(cc2[nH]c(=S)n1CCN1CCOCC1)OCO3	G9a inh inconclusive, JMJD2A Tudor 35.5µM, BAZ2B block inconclusive
CCCCC1=CC2=C(c3ccco3)C(=O)C(C)(OC(=O)c3ccc(OC)cc3)C(=O)C2=CN1Cc1ccccc1 (configuration not stated)	Sfp PPTase inh 44.7µM!, JMJD2A Tudor inconclusive, BAZ2B block inconclusive
S=c1[nH]nc(-c2ccco2)n1/N=C/c1cccc(Cl)c1Cl	G9a inh 1.4µM, JMJD2A Tudor 35µM, BAZ2B block 50µM
COc1ccc(OC)c(/C=c2\sc3nc(-c4cccs4)nn3c2=O)c1	G9a inh 11µM
Cc1ccc(S(=O)c2snnc2C)cc1 (configuration not stated)	none
CCOC(=O)C1=C(C)NC(=O)NC1C (configuration not stated)	none
O=C(Nc1cc(-c2nc3ccccc3o2)ccc1Cl)c1ccc(N2CCCCC2)c([N+](=O)[O-])c1	BAZ2B block inconclusive (no result: Sfp PPTase inh)
O=c1oc2c(-c3ccc([N+](=O)[O-])cc3)cc(O)cc2s1	Sfp PPTase inh 40µM, G9a inh 56µM, HP1b chromo inh inconclusive
COc1ccc(-c2csc(NC(=O)CN3C(=O)NC4(CCCC4)C3=O)n2)c(OC)c1	G9a inh 50µM (no result: Sfp PPTase inh)
COc1ccc(Br)c2c1-c1nc(NC(=O)c3cccc(C)c3)sc1C2	G9a inh inconclusive, JMJD2A Tudor inconclusive, BAZ2B block inconclusive (no result: Sfp PPTase inh)
COc1cccc(-c2noc(Cn3nc(C(=O)O)c4ccccc4c3=O)n2)c1	none
COC(=O)[C@@]1(Cc2ccc(OC)cc2)[C@H]2c3cc(C(=O)N4CCCC4)n(CCc4ccc(O)c(O)c4)c3C[C@H]2CN1C(=O)c1ccccc1	none (no result: G9a inh, HP1b chromo inh, JMJD2A Tudor, BAZ2B block)
Cc1ccc2nc(C)c(CN3CCN(c4ccc([N+](=O)[O-])cc4Cl)CC3)n2c1	G9a inh 50µM, BAZ2B block 40µM (no result: HP1b chromo inh, JMJD2A Tudor)
CCOC(=O)c1ccc(N2Cc3ccccc3C2=NC(=O)c2ccncc2)cc1	G9a inh inconclusive
COc1cc(CCC(=O)OCC(=O)Nc2sccc2C(N)=O)cc(OC)c1OC	none (no result: Sfp PPTase inh)
COc1ccc(N2CCN(C(=O)CCn3cnc4onc(-c5ccc(F)cc5)c4c3=O)CC2)cc1	G9a inh 14µM, JMJD2A Tudor inconclusive, BAZ2B block inconclusive (no result: Sfp PPTase inh)
CCCn1c(C(C)NC(=O)c2ccccc2)n[nH]c1=S (configuration not stated)	JMJD2A Tudor 8.9µM (no result: G9a inh)
CN(C)c1ccc(C2CNC(c3ccc(Cl)c([N+](=O)[O-])c3)c3[nH]c4ccccc4c32)cc1 (configuration not stated)	G9a inh inconclusive, HP1b chromo inh inconclusive, JMJD2A Tudor 35µM, BAZ2B block 10µM
C=CCn1c(C)cc(C2=NNC(=NC(C)(C)C)SC2)c1C	Sfp PPTase inh 56.2µM, G9a inh inconclusive, JMJD2A Tudor inconclusive, BAZ2B block inconclusive
COc1ccccc1N(CC(O)COc1ccccc1C)S(=O)(=O)c1ccccc1 (configuration not stated)	none
O=C(NCCCn1ccnc1)/C(=C/c1ccc(Cl)cc1)NC(=O)c1ccccc1	BAZ2B block 50µM
CC1CN(C(=O)c2ccc(C(=O)c3ccccc3)cc2)CC(C)O1 (configuration not stated)	none
Cc1oc(-c2cccc(Cl)c2)nc1CN1CCC(C(=O)N2CCN(c3ccccc3F)CC2)CC1	G9a inh inconclusive, JMJD2A Tudor inconclusive

Assay outcomes deposited in PubChem by National Center for Advancing Translational Sciences (NCATS).
